# Screening results as filed in PubChem.
# Rows were chosen to be rich in hits. Some 3.1% of all compounds tested hit in one or more screens of this group.
# PNC inhibitor: High Content Assay for Compounds that inhibit the Assembly of the Perinucleolar Compartment; PC3M PTB-GFP, PNC prevalence imaging, 16 h; stronger effect = lower value; activity change (PNC), negative = inhibition, % at 10 µM; 3.1% of 140,000 active;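 active = readout at or below -70, meaning at least 70% loss of cells showing the perinucleolar compartment, a nuclear body marking cancer cells; inconclusive = readout between -30 and a set limit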;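 note: plate controls were DMSO wells for no effect and camptothecin positive control wells for full effect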
#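 Compounds are pinned in duplicate onto adhered PC3M cells stably expressing GFP-tagged PTB and incubated 16 h at 37 C. Cells are then fixed, nuclei stained with Hoechst, and PNC-positive cells counted.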
# 12-hLO inh: qHTS Assay for Inhibitors of 12-hLO (12-human lipoxygenase); purified 12-hLO, xylenol orange hydroperoxide absorbance; 0.12% of 150,000 active; AID 1452, 2008; Potency, µM (series often up to 57.1 µM), for the others: at the top dose activity change, negative = inhibition, actives largely listed as inhibitors; note: potency is the fitted concentration of half-maximal effect; nearly all actives have a fitted effect of over 55% in size
# Target sequence (P18054 whole entry, looked up): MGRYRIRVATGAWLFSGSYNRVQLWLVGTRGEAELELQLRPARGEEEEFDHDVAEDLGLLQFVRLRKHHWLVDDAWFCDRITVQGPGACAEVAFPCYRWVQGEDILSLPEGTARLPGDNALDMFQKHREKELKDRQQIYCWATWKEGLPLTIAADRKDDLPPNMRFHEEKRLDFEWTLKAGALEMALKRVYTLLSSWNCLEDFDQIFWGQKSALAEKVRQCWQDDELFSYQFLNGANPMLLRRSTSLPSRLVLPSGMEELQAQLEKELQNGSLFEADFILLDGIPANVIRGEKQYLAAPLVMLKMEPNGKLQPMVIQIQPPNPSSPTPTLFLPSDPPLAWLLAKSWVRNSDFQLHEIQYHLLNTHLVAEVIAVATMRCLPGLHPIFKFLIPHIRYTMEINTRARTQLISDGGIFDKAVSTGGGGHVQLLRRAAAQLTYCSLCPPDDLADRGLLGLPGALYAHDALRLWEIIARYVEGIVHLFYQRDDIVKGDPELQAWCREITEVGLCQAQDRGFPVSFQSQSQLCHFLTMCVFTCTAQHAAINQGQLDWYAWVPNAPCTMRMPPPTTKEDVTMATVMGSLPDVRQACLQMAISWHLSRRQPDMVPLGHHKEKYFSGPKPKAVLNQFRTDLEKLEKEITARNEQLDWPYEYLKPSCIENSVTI
#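 Lipoxygenase turnover measured by absorbance at 573 and 405 nm after Fe-XO development. Human 12hLO 150 nM, arachidonate 40 uM, pH 7.0 Hepes buffer with detergent; 15 min compound preincubation, 30 min reaction.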
# 15-hLO-2 inh: qHTS Assay for Inhibitors of 15-hLO-2 (15-human lipoxygenase 2) | Polyunsaturated fatty acid lipoxygenase ALOX15B (Homo sapiens), O15296 | AID 881, 2007 | 0.56% of 110,000 active | Potency, µM (doses to about 57.1 µM), inactives show top-dose activity change, negative = inhibition, most hits filed as inhibitors | purified 15hLO-2, xylenol orange hydroperoxide absorbance; note: potency is the fitted concentration of half-maximal effect; nearly all actives have a fitted effect of over 60% in size
#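 Purified human 15hLO-2 (50 nM) preincubated 15 min with compound, then 45 uM arachidonic acid for 90 min at RT in 25 mM Hepes pH 7.5, 0.01% Triton X-100. Hydroperoxide detected by Fe-xylenol orange; 573/405 nm absorbance ratio.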
# An asterisk follows results filed as active; ? = inconclusive; / = no result shown; [ ] = dose if it differs, or a comment. Unless noted, calls come from the whole dose curve; as a rule, active = well fitted curve in the direction sought with a large enough effect; inconclusive = small, poorly fitted or top-dose-only effect, or another doubt; inactive = no such curve, though single readings can be large; an effect the other way counts as inactive or inconclusive. Unless noted, % is set by controls: 0 for no effect and ±100 for the full control effect.
SMILES,PNC inhibitor,12-hLO inh,15-hLO-2 inh
[O-][N+](CCO)(CCO)c1ncnc2nc[nH]c12,/,-1%[11.4 µM],-8%[11.4 µM]
CCC1=C2CC[C@H]3C(=O)N(CC)C(=O)[C@H]3[C@H]2[C@@]2(C)C(=NCC(=O)OC)OC(=O)N2C1=O,/,1%,6%
O=S1(=O)[C@H]([C@H]2CC3c4ccccc4C2c2ccccc23)[C@@H](N2CCCCC2)[C@@H]1c1ccccc1,/,1%[11.4 µM],-4%[11.4 µM]
O=C1CC(Nc2ccccc2)C(=O)N1c1ccc(N2CCOCC2)cc1 (centres undefined),-104*,5%,-9%
COc1ccc(C2C3=C(CCCC3=O)Nc3nc(C(F)(F)F)nn32)cc1OC (centres undefined),-23,3%,-4%
O=c1c(-c2cc(F)cc(F)c2)nc2cnc(Oc3ccccc3)nc2n1C1CC1,/,-5%,-4%
Cc1ccc(-c2cc(C(=O)N3CCOCC3)c3ccccc3n2)cc1,-98*,-1%,-4%[11.4 µM]
Cc1nc2ccc(S(=O)(=O)NCC(=O)N3CCc4ccccc43)cc2s1,32,-2%,-11%
CCc1nc(NC(C)C)c2oc3ccccc3c2n1,-94*,-4%,11%
CC[C@H](CC[C@H](C)[C@@H]1CC[C@@H]2[C@H]3CC=C4C[C@@H](O)CC[C@]4(C)[C@H]3CC[C@]21C)C(C)C,/,0%[25.6 µM],4%[25.6 µM]
Cc1cnc(CNc2nc(-c3ccc4c(c3)OCO4)nc3ccccc23)cn1,/,-11%,18%
CC(=O)N1CCC2(CC1)CN(Cc1ccc(C#N)cc1)C2,/,2%,14%
O=C(O)c1ccc(Cc2ccccc2C(=O)O)cc1,/,1%[11.4 µM],1%[11.4 µM]
COc1cc(-c2ccc(N=C=O)c(OC)c2)ccc1N=C=O,/,1%,-28%
CC(=O)c1ccc(N2CCN(C(=O)COc3ccc(F)cc3)CC2)c(F)c1,-4,-2%,-9%
COc1cc(/C=C/C(=O)O)cc(OC)c1OC,/,3%,3%
COc1cccc(/C=C2\N=C(SC)SC2=O)c1OC,-91*,-13%,-5%
CC1(C)S[C@@H]2[C@H](NC(=O)[C@@H](N)c3ccccc3)C(=O)N2[C@H]1C(=O)O[C@H]1OC(=O)c2ccccc21,/,1%[25.6 µM],7%[25.6 µM]
CCOC(=O)C1C(=O)CC(C)(O)C(C(=O)OCC)C1c1ccc(N(CC)CC)cc1 (centres undefined),-119*,2%,/
COC(=O)C(/C=N/OCc1ccc([N+](=O)[O-])cc1)NC(=O)c1cccc(Cl)c1 (centres undefined),-98*,-11%,-5%
CCSc1cnn(-c2ccccc2)c(=O)c1SCC,61,1%,-1%
N#C/C(=C\c1ccc(O)c(O)c1)C(=O)OCCc1cccs1,/,?,13µM*
CC(=O)OC1CC2C(C)(C)CCC(=O)[C@@]2(C)C2CC[C@@]3(C)C(c4ccoc4)OC(=O)C4OC43[C@]12C (some centres undefined),/,-1%,-4%
COCCCn1c(SCc2nnc(-c3ccc(OC)c(OC)c3)o2)nc2ccccc2c1=O,-100*,3%,/
CCN(CC)CCCNc1nc(-c2ccccc2)nc2ccccc12,-100*,16%,/
SMILES,PNC inhibitor,12-hLO inh,15-hLO-2 inh
Cc1ccc(C)c(NC(=O)NCc2ccc(Cl)cc2)c1,/,-6%[11.4 µM],0%[11.4 µM]
COc1ccccc1C(C)NCC(=O)Nc1ccccc1C(F)(F)F (centres undefined),-116*,8%,/
COc1ccc(CCNC(=O)c2nnc(Cc3ccc(Cl)cc3)o2)cc1OC,11,-3%,-2%
S=c1[nH]nc(-c2ccco2)n1/N=C/c1ccccc1Cl,-20,-6%,/
CC(=O)OC/C=C(\C)CCC=C(C)C,/,-1%,5%
Cc1cc(-n2c(C)cc(C(=O)CSc3nnnn3-c3ccc(Cl)cc3)c2C)no1,-100*,2%,/
Nc1[nH]c(=O)nc2c1ncn2[C@H]1O[C@@H](CO)[C@@H](O)[C@@H]1O,/,0%[11.4 µM],-2%[11.4 µM]
CCOc1ccc(S(=O)(=O)N2CCN(C(=S)NCc3ccco3)CC2)cc1,-87*,-1%,/
CCOc1ccc2c(c1)sc(N)[n+]2Cc1cc(C)cc2cccnc12,-85*,-1%,/
Cc1nc(=O)cc(-c2ccccc2)n1-c1ccccc1,-108*,-3%,-4%
O=C(N1CCCCCC1)n1c(Cc2ccccc2)nc2ccccc21,-119*,1%,/
COC(=O)CCC(=O)Oc1ccc(OC(=O)CCC(=O)OC)cc1,-113*,-2%,/
Cc1ccc2nsnc2c1S(=O)(=O)N(Cc1ccco1)Cc1cc2ccc(C)c(C)c2[nH]c1=O,-82*,-10%,26%
Cc1ccc(-c2ccc(/C=N/N3C(=O)C4C5C=CC(CC5)C4C3=O)o2)c([N+](=O)[O-])c1 (centres undefined),31,-13%,-6%
Cc1ccc(-c2noc(CCC(=O)NCc3ccco3)n2)cc1,22,-5%,-19%
N=c1c2c(-c3ccccc3)c(-c3ccccc3)n(Cc3ccccc3)c2ncn1CCCn1ccnc1,-98*,-3%,60%
CCCCCCn1c(NCC)nc2c1c(=O)[nH]c(=O)n2C,-93*,2%,3%
CCOc1ccccc1NC(=O)CCN1CCN(S(=O)(=O)c2ccc(Br)cc2)CC1,-107*,0%,9%
N#Cc1cc(Oc2cccc3cccnc23)c(-n2nnc3ccccc32)cc1C#N,-24,10µM*,?
CC(=O)N1CCN(CCN=CC2=C(O)CC(c3ccco3)CC2=O)CC1 (centres undefined),?,1%,5%
Cc1nc2cnc(Oc3cccc(Cl)c3)nc2n(C[C@H]2CCCO2)c1=O,/,4%,-4%
CN(c1ccc(OCC(=O)OCC(=O)Nc2ccccc2)cc1)S(=O)(=O)c1ccc(F)cc1,?,4%,/
COc1ccc(N(Cc2cc3ccc(C)cc3[nH]c2=O)C(=O)c2ccco2)cc1,-84*,-1%,-19%
COC1CC(O[C@H]2/C(C)=C/CC3CC(C[C@]4(CCC(C)C(C5CCCCC5)O4)O3)OC(=O)[C@H]3C=C(C)/C(=N/O)C4OC/C(=C\C=C\[C@@H]2C)[C@@]43O)OC(C)C1O (some centres undefined),/,-1%,0%
N#CCCn1c(=O)cnc2cnc(N3CCNCC3)nc21,/,3%,-5%
SMILES,PNC inhibitor,12-hLO inh,15-hLO-2 inh
Nc1cccc(OCc2nc(N)nc(N)c2-c2ccc(Cl)cc2)c1,/,1%[11.4 µM],-2%[11.4 µM]
O=c1c2ccccc2nc(SCc2ccc([N+](=O)[O-])cc2)n1-c1ccccc1,37,-1%,-15%
Cc1ccc(NC(=O)CC2SC(=O)N(c3ccccc3)C2=O)cc1 (centres undefined),43,-20%,/
N#Cc1ccc(CN2CCC3(CC2)CCN(C(=O)c2cc(C(F)(F)F)cc(C(F)(F)F)c2)CC3)cc1,/,2%,35%
O=C(Nc1ccccc1)N1CC[C@@]2(CCCN(C(=O)c3csnn3)C2)C1,/,-2%,-1%
COc1ccc(NC(=S)N2CCN(c3ccccn3)CC2)cc1OC,-115*,-3%,/
COc1ccc2c(c1)N(C[C@@H](C)CN(C)C)c1ccccc1S2,/,1%[25.6 µM],8%[25.6 µM]
COc1ccc(NC(=O)C2CCN(C(=O)c3ccccc3)CC2)c(OC)c1,24,-4%,5%
Cc1ccc2c(CC(=O)OCc3nc(N)nc(Nc4ccccc4C)n3)coc2c1,?,-12%,33%
COc1cc(OC)c2c(c1)OC(=O)CC2c1ccccc1OC (centres undefined),/,0%[0.00818 µM],10%[0.0915 µM]
CCOc1ccccc1NC(=S)Nc1ccccc1F,?,-12%,1%[11.4 µM]
CC1(C)O[C@H]2[C@@H](O1)[C@@H](On1nnc3ccc(Cl)cc31)O[C@@H]2[C@@H]1COC(C)(C)O1,/,-2%[11.4 µM],-4%[11.4 µM]
